# Assay results: the supplement of paper PMC10646978
# ± gives the standard deviation.
# System: RAW-Dual (murine macrophage reporter line)
# Assay: NF-kB reporter (SEAP) activity fold change vs agonist alone; higher = enhanced NF-kB activity
# Conditions: modulator concentration 10 µM; agonist: MPLA […]
# Method in brief: (§1)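 RAW-Dual murine macrophage reporter cells were plated at 50 000 per well in 384-well plates, pin-transferred compound to 10 μM final, and pre-incubated for 1 hour at 37 °C before a PRR agonist was added and the cells incubated overnight. NF-κB activity was read from supernatant SEAP with QUANTI-Blue at 620 nm absorbance, and IRF activity from Lucia luciferase with QUANTI-Luc by luminescence. Each signal was expressed as fold change by dividing by the mean agonist-only control on the same plate. Two replicate plates were averaged, with errors obtained by propagation.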
row,Structure (SMILES),NF-kB reporter
1,Cl.Fc1ccc(C2CCNCC2COc2ccc3c(c2)OCO3)cc1 (stereo not given),0.918 ± 0.058
2,O=C(O[C@@H]1C[C@@H]2C[C@@H]3C[C@H](C1)N2CC3=O)c1c[nH]c2ccccc12 [Prestw-1510],0.697 ± 0.043
3,Cc1ccc(S(=O)(=O)NC(=O)NN2CC3CCCC3C2)cc1 (stereo not given),0.973 ± 0.061
4,Cl.O[C@@H](c1cc(C(F)(F)F)nc2c(C(F)(F)F)cccc12)[C@H]1CCCCN1,1.05 ± 0.071
5,COc1ccc(N2C(=O)C(=Cc3ccc([N+](=O)[O-])s3)SC2=S)cc1,1.71 ± 0.16
6,N=C(N)Nc1ccc(Cl)cc1,0.961 ± 0.042
7,O=C(O)c1ccc(NCn2nnc3ccccc32)cc1,1.03 ± 0.097
8,Cc1ccc(C=C2Oc3c(ccc(O)c3CN3CCN(CCO)CC3)C2=O)cc1,1.19 ± 0.11
9,Clc1cccc(OCCCOc2cccc3cccnc23)c1,1.53 ± 0.17
10,COc1ccc2c(C)nc(Nc3nc(C)cc(-c4ccccc4)n3)nc2c1,1.07 ± 0.1
11,CC12CC3(C)CC(C)(C1)CC(C(=O)NC(C)(C)CO)(C2)C3,0.879 ± 0.09
12,c1ccc(CN2CCN(c3cc(-c4cccnc4)n[nH]3)CC2)cc1,1.21 ± 0.092
13,CC(O)(CNC(=O)CSc1ccc(F)cc1)c1ccc(-c2ccccc2)cc1 (stereo not given),0.935 ± 0.038
14,CCC(=O)Nc1ccc(S(=O)(=O)NCC2CCN(c3ncc(F)cn3)CC2)c(C)c1,1.04 ± 0.065
15,Cc1cc(C)n(CCC(=O)N2CCc3nc4ccc(F)cn4c(=O)c3C2)n1,1.01 ± 0.1
16,Cc1ccc(C2C=C(c3ccccc3)Nc3ncnn32)cc1 (stereo not given),0.893 ± 0.064
17,Nc1nc(=O)n([C@@H]2CS[C@H](CO)O2)cc1F,1.21 ± 0.073
18,COc1cc(C(=O)O)ccc1NC(=O)[C@@H]1N[C@@H](CC(C)(C)C)[C@](C#N)(c2ccc(Cl)cc2F)[C@H]1c1cccc(Cl)c1F,0.679 ± 0.058
19,CC(=O)N1CCN=C1SCc1cccc(C(F)(F)F)c1,0.896 ± 0.029
20,Cc1ccc(-n2c(C)cc(C=NNC(=O)CN3CCOCC3)c2C)c(C)c1,1.09 ± 0.097

row,Structure (SMILES),NF-kB reporter
1,N#Cc1cc(OC2CCSC2)nc2ccccc12 (stereo not given),1.18 ± 0.065
2,CCCCC1=NC2(CCCC2)C(=O)N1Cc1ccc(-c2ccccc2-c2nnn[nH]2)cc1 [Prestw-1736],0.952 ± 0.087
3,O=c1[nH]c(=O)n([C@H]2C[C@H](O)[C@@H](CO)O2)cc1I,0.992 ± 0.044
4,COc1cc2c(cc1OC)C1Cc3ccc(OC)c(OC)c3CN1CC2 (stereo not given),0.949 ± 0.067
5,O=C(O)C=Cc1ccc(S(=O)(=O)NCc2cccnc2)cc1,1.02 ± 0.091
6,COc1ccc(CNC2CCCc3ccccc32)c(OC)c1C (stereo not given),1.09 ± 0.1
7,Cc1ccc(-n2nc(C(C)(C)C)cc2NC(=O)NCc2cc(F)ccc2Oc2ccc3c(cnn3CCO)c2)cc1,0.964 ± 0.056
8,C1=C(c2ccccc2)Nc2nnnn2C1c1ccccc1 (stereo not given),0.996 ± 0.097
9,CNc1ccc([N+](=O)[O-])cc1-n1cnc(-c2ccc([N+](=O)[O-])cc2)c1,1.37 ± 0.12
10,CC(C)(C(=O)O)c1ccc(C(O)CCCN2CCC(C(O)(c3ccccc3)c3ccccc3)CC2)cc1.Cl (stereo not given),1.01 ± 0.067
11,CN1CCN(C(=O)CN2C(=O)c3cccc4cccc(c34)C2=O)CC1,0.88 ± 0.091
12,Cc1cn([C@H]2C=C[C@@H](CO)O2)c(=O)[nH]c1=O [Prestw-1279],0.957 ± 0.077
13,CC1(C)CC(=O)c2sc(NC(=O)c3ccccc3)nc2C1,1 ± 0.036
14,COC(=O)C1=CN(C2CC2)C=C(C(=O)OC)C1c1ccccc1Cl,1.1 ± 0.052
15,CC1CC(C)CN(S(=O)(=O)CCCOc2ccc3c(c2)OCO3)C1 (stereo not given),1.01 ± 0.061
16,NC(=O)c1cn(Cc2c(F)cccc2F)nn1,1 ± 0.049
17,CCOC(=O)c1sc(NN=Cc2cccc(Cl)c2)nc1C,0.89 ± 0.053
18,COc1cc2c(Oc3ccc4[nH]c(C)cc4c3F)ncnc2cc1OCCCN1CCCC1,1.09 ± 0.11
19,CCCc1nn(C)c2c(=O)[nH]c(-c3cc(S(=O)(=O)N4CCN(C)CC4)ccc3OCC)nc12,1 ± 0.068
20,CC(C(=O)O)c1ccc(C(=O)c2cccs2)cc1 (stereo not given),0.995 ± 0.065

# System: RAW-Dual (murine macrophage reporter line)
# Assay: IRF reporter (Lucia luciferase) activity fold change vs agonist alone; higher = enhanced IRF activity
# Conditions: modulator concentration 10 µM; agonist: 3'3'-cGAMP 10 ug/mL
# Method in brief: as §1
row,Structure (SMILES),IRF reporter
1,Cl.Fc1ccc(C2CCNCC2COc2ccc3c(c2)OCO3)cc1 (stereo not given),0.916 ± 0.041
2,O=C(O[C@@H]1C[C@@H]2C[C@@H]3C[C@H](C1)N2CC3=O)c1c[nH]c2ccccc12 [Prestw-1510],0.931 ± 0.04
3,Cc1ccc(S(=O)(=O)NC(=O)NN2CC3CCCC3C2)cc1 (stereo not given),0.901 ± 0.082
4,Cl.O[C@@H](c1cc(C(F)(F)F)nc2c(C(F)(F)F)cccc12)[C@H]1CCCCN1,0.504 ± 0.066
5,COc1ccc(N2C(=O)C(=Cc3ccc([N+](=O)[O-])s3)SC2=S)cc1,0.439 ± 0.012
6,N=C(N)Nc1ccc(Cl)cc1,0.984 ± 0.08
7,O=C(O)c1ccc(NCn2nnc3ccccc32)cc1,1 ± 0.032
8,Cc1ccc(C=C2Oc3c(ccc(O)c3CN3CCN(CCO)CC3)C2=O)cc1,1.02 ± 0.038
9,Clc1cccc(OCCCOc2cccc3cccnc23)c1,0.948 ± 0.11
10,COc1ccc2c(C)nc(Nc3nc(C)cc(-c4ccccc4)n3)nc2c1,0.914 ± 0.043
11,CC12CC3(C)CC(C)(C1)CC(C(=O)NC(C)(C)CO)(C2)C3,0.996 ± 0.067
12,c1ccc(CN2CCN(c3cc(-c4cccnc4)n[nH]3)CC2)cc1,1.09 ± 0.051
13,CC(O)(CNC(=O)CSc1ccc(F)cc1)c1ccc(-c2ccccc2)cc1 (stereo not given),0.685 ± 0.049
14,CCC(=O)Nc1ccc(S(=O)(=O)NCC2CCN(c3ncc(F)cn3)CC2)c(C)c1,1.79 ± 0.1
15,Cc1cc(C)n(CCC(=O)N2CCc3nc4ccc(F)cn4c(=O)c3C2)n1,1.03 ± 0.06
16,Cc1ccc(C2C=C(c3ccccc3)Nc3ncnn32)cc1 (stereo not given),1.1 ± 0.056
17,Nc1nc(=O)n([C@@H]2CS[C@H](CO)O2)cc1F,0.62 ± 0.15
18,COc1cc(C(=O)O)ccc1NC(=O)[C@@H]1N[C@@H](CC(C)(C)C)[C@](C#N)(c2ccc(Cl)cc2F)[C@H]1c1cccc(Cl)c1F,0.608 ± 0.053
19,CC(=O)N1CCN=C1SCc1cccc(C(F)(F)F)c1,0.572 ± 0.035
20,Cc1ccc(-n2c(C)cc(C=NNC(=O)CN3CCOCC3)c2C)c(C)c1,0.822 ± 0.024

row,Structure (SMILES),IRF reporter
1,N#Cc1cc(OC2CCSC2)nc2ccccc12 (stereo not given),0.935 ± 0.071
2,CCCCC1=NC2(CCCC2)C(=O)N1Cc1ccc(-c2ccccc2-c2nnn[nH]2)cc1 [Prestw-1736],0.943 ± 0.034
3,O=c1[nH]c(=O)n([C@H]2C[C@H](O)[C@@H](CO)O2)cc1I,1.04 ± 0.068
4,COc1cc2c(cc1OC)C1Cc3ccc(OC)c(OC)c3CN1CC2 (stereo not given),0.871 ± 0.052
5,O=C(O)C=Cc1ccc(S(=O)(=O)NCc2cccnc2)cc1,1.02 ± 0.062
6,COc1ccc(CNC2CCCc3ccccc32)c(OC)c1C (stereo not given),1.24 ± 0.04
7,Cc1ccc(-n2nc(C(C)(C)C)cc2NC(=O)NCc2cc(F)ccc2Oc2ccc3c(cnn3CCO)c2)cc1,1.06 ± 0.058
8,C1=C(c2ccccc2)Nc2nnnn2C1c1ccccc1 (stereo not given),0.949 ± 0.087
9,CNc1ccc([N+](=O)[O-])cc1-n1cnc(-c2ccc([N+](=O)[O-])cc2)c1,1.02 ± 0.046
10,CC(C)(C(=O)O)c1ccc(C(O)CCCN2CCC(C(O)(c3ccccc3)c3ccccc3)CC2)cc1.Cl (stereo not given),0.924 ± 0.029
11,CN1CCN(C(=O)CN2C(=O)c3cccc4cccc(c34)C2=O)CC1,0.971 ± 0.026
12,Cc1cn([C@H]2C=C[C@@H](CO)O2)c(=O)[nH]c1=O [Prestw-1279],0.969 ± 0.074
13,CC1(C)CC(=O)c2sc(NC(=O)c3ccccc3)nc2C1,0.807 ± 0.048
14,COC(=O)C1=CN(C2CC2)C=C(C(=O)OC)C1c1ccccc1Cl,0.945 ± 0.11
15,CC1CC(C)CN(S(=O)(=O)CCCOc2ccc3c(c2)OCO3)C1 (stereo not given),0.906 ± 0.03
16,NC(=O)c1cn(Cc2c(F)cccc2F)nn1,1.17 ± 0.3
17,CCOC(=O)c1sc(NN=Cc2cccc(Cl)c2)nc1C,0.849 ± 0.039
18,COc1cc2c(Oc3ccc4[nH]c(C)cc4c3F)ncnc2cc1OCCCN1CCCC1,0.927 ± 0.043
19,CCCc1nn(C)c2c(=O)[nH]c(-c3cc(S(=O)(=O)N4CCN(C)CC4)ccc3OCC)nc12,0.928 ± 0.036
20,CC(C(=O)O)c1ccc(C(=O)c2cccs2)cc1 (stereo not given),0.97 ± 0.03
